Measured values from PubChem BioAssay (NCI).
Compounds without any hit were thinned out: in the full panel of roughly 79,000, 15% have a hit. The source made the active and inactive calls. Rule as the data show it: active = growth inhibition above about 70%; inactive = the rest.

Columns and labels:
[1] = NCI Yeast Anticancer Drug Screen. Data for the rad52 strain (AID 147);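 also: 0% = growth of vehicle-treated control cultures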; conditions: S. cerevisiae rad52 mutant growth inhibition, active compounds read high
In short: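 Compounds are applied to a genetically defined yeast strain lacking normal DNA damage repair, and inhibition of growth is expressed relative to cultures given vehicle only.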

[2] = NCI Yeast Anticancer Drug Screen. Data for the wt1 strain (AID 149);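 also: 0% = growth of vehicle-treated wt1 cultures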; conditions: S. cerevisiae wt1 strain (SPY 50644) growth inhibition, active compounds read high
In short: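 Yeast wt1 strain exposed to compounds; growth inhibition measured relative to vehicle-treated controls.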

[3] = NCI Yeast Anticancer Drug Screen. Data for the rad50EPP+ strain (AID 151);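 also: 0% = growth of vehicle-treated control cultures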; conditions: S. cerevisiae rad50 mutant strain, active compounds read high
In short: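 Compounds were applied to the rad50EPP+ yeast strain, which bears a defined DNA repair alteration, and growth inhibition was determined relative to vehicle-treated cultures.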

[4] = NCI Yeast Anticancer Drug Screen. Data for the mgt1 strain (AID 153); conditions: S. cerevisiae mgt1 mutant growth inhibition, active compounds read high
In short: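 Strain: mgt1 yeast, one of a set carrying defined DNA damage repair or cell cycle control alterations. Compound-treated growth compared with vehicle.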

[5] = NCI Yeast Anticancer Drug Screen. Data for the rad50 strain (AID 155);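 also: 0% = growth of vehicle-only cultures of the same strain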; conditions: S. cerevisiae rad50 strain growth inhibition, active compounds read high
In short: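 Yeast carrying a defined DNA repair defect were exposed to test compounds, and growth was compared with vehicle-treated controls to give percent inhibition.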

[6] = NCI Yeast Anticancer Drug Screen. Data for the mec2-1 strain (AID 157); conditions: S. cerevisiae mec2-1 strain, active compounds read high
In short: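 Strain: mec2-1 (DNA repair/cell cycle alteration). Compound exposure, then growth measured; inhibition expressed relative to vehicle.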

[7] = NCI Yeast Anticancer Drug Screen. Data for the rad14 strain (AID 159);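 also: 0% = growth of vehicle-treated control cultures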; conditions: S. cerevisiae rad14 strain growth inhibition, active compounds read high
In short: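 Yeast cells carrying a defined DNA-repair defect were exposed to compounds, and growth inhibition was calculated relative to vehicle-treated control cultures.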

[8] = NCI Yeast Anticancer Drug Screen. Data for the sgs1 mgt1 strain (AID 161);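 also: 0% = growth of cultures given vehicle only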; conditions: S. cerevisiae sgs1 mgt1 strain, active compounds read high
In short: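 Genetically altered yeast, compound exposure, growth inhibition relative to vehicle.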

[9] = NCI Yeast Anticancer Drug Screen. Data for the CLN2oe strain (AID 163);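 also: 0% = growth of vehicle-only control cultures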; conditions: S. cerevisiae CLN2oe strain, active compounds read high
In short: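 Growth of a genetically modified yeast strain is measured after compound exposure and compared with cultures given vehicle alone.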

[10] = NCI Yeast Anticancer Drug Screen. Data for the cln2 rad14 strain (AID 165);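 also: 0% = growth equal to vehicle treated cultures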; conditions: S. cerevisiae cln2 rad14 strain, active compounds read high
In short: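 Compounds are applied to the cln2 rad14 yeast strain, and growth is then compared with that of vehicle-treated cultures to give inhibition.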

[11] = NCI Yeast Anticancer Drug Screen. Data for the bub3 strain (AID 167); conditions: S. cerevisiae bub3 mutant strain, active compounds read high
In short: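 Compounds were applied to a genetically altered yeast strain carrying a cell-cycle control defect. Growth inhibition was scored against vehicle-treated controls.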

[12] = NCI Yeast Anticancer Drug Screen. Data for the wt2 strain (AID 169);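 also: 0% = growth of vehicle-treated yeast cultures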; conditions: S. cerevisiae wt2 strain growth inhibition, active compounds read high
In short: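 This strain belongs to a panel of yeast strains with defined genetic alterations in DNA damage repair or cell cycle control. Compounds are applied, and growth inhibition is measured against vehicle-treated cultures.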

[13] = NCI Yeast Anticancer Drug Screen. Data for the mlh1 strain (AID 171);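 also: 0% = growth of vehicle-treated control cultures of the same strain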; conditions: S. cerevisiae mlh1 strain growth inhibition, active compounds read high
In short: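 Growth of the mutant yeast strain after compound exposure, expressed as inhibition relative to vehicle-only controls.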

[14] = NCI Yeast Anticancer Drug Screen. Data for the sgs1 strain (AID 173);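 also: 0% = growth of vehicle-only control cultures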; conditions: S. cerevisiae sgs1 mutant, active compounds read high
In short: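 Growth of a yeast strain bearing a defined genetic alteration is measured after compound treatment. Inhibition is expressed relative to vehicle-only controls.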

[15] = NCI Yeast Anticancer Drug Screen. Data for the mlh1 rad18 strain (AID 175); conditions: S. cerevisiae mlh1 rad18 strain growth inhibition, active compounds read high
In short: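 Read-out is yeast growth inhibition, calculated against vehicle-only controls. The compound was applied to a strain engineered with DNA damage repair alterations.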

[16] = NCI Yeast Anticancer Drug Screen. Data for the rad18 strain (AID 177); conditions: S. cerevisiae rad18 mutant growth inhibition, active compounds read high
In short: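 Growth of the mutant yeast strain after compound exposure, normalised to vehicle-only cultures.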

[17] = at 5.0 µM (retest, dose inferred, filed as 0.5)
[18] = at 50.0 µM (retest, dose inferred, filed as 5.0)

Measured: growth inhibition

NC(=O)NN=C(CS)CS
inactive: [1]; at 1.2 µM -1% | [1]; at 3.7 µM 4% | [1]; at 11.0 µM 19% | [1]; at 33.0 µM 50% | [2]; at 1.2 µM -1% | [2]; at 3.7 µM -2% | [2]; at 11.0 µM -1% | [2]; at 33.0 µM 17% | [2]; at 100.0 µM 33% | [3]; at 1.2 µM -2% | [3]; at 3.7 µM -1% | [3]; at 11.0 µM -5% | [3]; at 33.0 µM 6% | [3]; at 100.0 µM 29% | [4]; at 1.2 µM -1% | [4]; at 3.7 µM 0% | [4]; at 11.0 µM 2% | [4]; at 33.0 µM 12% | [4]; at 100.0 µM 66% | [5]; at 1.2 µM 1% | [5]; at 3.7 µM 30% | [5]; [17] 4% | [5]; at 11.0 µM 31% | [5]; at 33.0 µM 44% | [5]; [18] 57% | [5]; at 50.0 µM 63.8% | [6]; at 1.2 µM 0% | [6]; at 3.7 µM 0% | [6]; [17] 1% | [6]; at 11.0 µM 6% | [6]; at 33.0 µM 24% | [6]; [18] 28% | [6]; at 50.0 µM 48.5% | [6]; at 100.0 µM 60% | [7]; at 1.2 µM -2% | [7]; at 3.7 µM 0% | [7]; at 11.0 µM 6% | [7]; at 33.0 µM 30% | [8]; [17] 2% | [8]; [18] 32% | [9]; at 1.2 µM -9% | [9]; at 3.7 µM -11% | [9]; at 11.0 µM -10% | [9]; at 33.0 µM 0% | [9]; at 100.0 µM 11% | [10]; [17] -22% | [10]; [18] 9% | [10]; at 50.0 µM -11.9% | [11]; at 1.2 µM 0% | [11]; at 3.7 µM -7% | [11]; [17] -3% | [11]; at 11.0 µM 3% | [11]; at 33.0 µM 14% | [11]; [18] 15% | [11]; at 50.0 µM 27.4% | [11]; at 100.0 µM 56% | [12]; at 1.2 µM 0% | [12]; at 3.7 µM 8% | [12]; at 11.0 µM 2% | [12]; at 33.0 µM 10% | [12]; at 100.0 µM 46% | [13]; at 1.2 µM 0% | [13]; at 3.7 µM -1% | [13]; at 11.0 µM 3% | [13]; at 33.0 µM 14% | [13]; at 100.0 µM 60% | [14]; at 1.2 µM 0% | [14]; at 3.7 µM 5% | [14]; at 11.0 µM 18% | [14]; at 33.0 µM 49% | [15]; [17] 5% | [15]; [18] 47% | [16]; at 1.2 µM -1% | [16]; at 3.7 µM 6% | [16]; at 11.0 µM 19% | [16]; at 33.0 µM 61%
active: [1]; at 100.0 µM 88% | [5]; at 100.0 µM 89% | [7]; at 100.0 µM 97% | [8]; at 50.0 µM 75% | [14]; at 100.0 µM 89% | [15]; at 50.0 µM 84.8% | [16]; at 100.0 µM 95%

Cc1ccc(S(=O)(=O)NCCSS(=O)(=O)c2ccc(C)cc2)cc1
inactive: [1]; at 1.2 µM 18% | [1]; at 3.7 µM 31% | [1]; at 11.0 µM 38% | [2]; at 1.2 µM 6% | [2]; at 3.7 µM 8% | [2]; at 11.0 µM 28% | [3]; at 1.2 µM -14% | [3]; at 3.7 µM 6% | [3]; at 11.0 µM 64% | [4]; at 1.2 µM -13% | [4]; at 3.7 µM -8% | [4]; at 11.0 µM 3% | [5]; at 1.2 µM 9% | [5]; at 3.7 µM 6% | [5]; [17] 36% | [5]; at 11.0 µM 17% | [6]; at 1.2 µM -2% | [6]; at 3.7 µM -13% | [6]; [17] -24% | [6]; at 11.0 µM 7% | [7]; at 1.2 µM -10% | [7]; at 3.7 µM -15% | [7]; at 11.0 µM -6% | [8]; [17] 7% | [9]; at 1.2 µM -29% | [9]; at 3.7 µM -16% | [9]; at 11.0 µM -6% | [10]; [17] 20% | [11]; at 1.2 µM -14% | [11]; at 3.7 µM -29% | [11]; [17] 30% | [11]; at 11.0 µM -4% | [12]; at 1.2 µM -14% | [12]; at 3.7 µM -17% | [12]; at 11.0 µM -1% | [13]; at 1.2 µM -27% | [13]; at 3.7 µM -34% | [13]; at 11.0 µM -14% | [14]; at 1.2 µM 20% | [14]; at 3.7 µM 21% | [14]; at 11.0 µM 45% | [15]; [17] 10% | [16]; at 1.2 µM -2% | [16]; at 3.7 µM 6% | [16]; at 11.0 µM 12%
active: [1]; at 33.0 µM 98% | [1]; at 100.0 µM 95% | [2]; at 33.0 µM 99% | [2]; at 100.0 µM 95% | [3]; at 33.0 µM 91% | [3]; at 100.0 µM 96% | [4]; at 33.0 µM 98% | [4]; at 100.0 µM 94% | [5]; at 33.0 µM 98% | [5]; [18] 95% | [5]; at 50.0 µM 88.7% | [5]; at 100.0 µM 93% | [6]; at 33.0 µM 98% | [6]; [18] 96% | [6]; at 50.0 µM 93% | [6]; at 100.0 µM 96% | [7]; at 33.0 µM 98% | [7]; at 100.0 µM 92% | [8]; [18] 95% | [8]; at 50.0 µM 91% | [9]; at 33.0 µM 96% | [9]; at 100.0 µM 93% | [10]; [18] 96% | [10]; at 50.0 µM 87.2% | [11]; at 33.0 µM 98% | [11]; [18] 97% | [11]; at 50.0 µM 88.8% | [11]; at 100.0 µM 94% | [12]; at 33.0 µM 97% | [12]; at 100.0 µM 94% | [13]; at 33.0 µM 98% | [13]; at 100.0 µM 94% | [14]; at 33.0 µM 99% | [14]; at 100.0 µM 96% | [15]; [18] 95% | [15]; at 50.0 µM 88.7% | [16]; at 33.0 µM 99% | [16]; at 100.0 µM 94%
